Records with an inconclusive call do not appear. Active and inactive are the calls of the source. Unless noted, calls follow the shape of the dose curve; as a rule, active = well fitted curve in the direction sought with a large enough effect; inconclusive = small, poorly fitted or top-dose-only effect, or another doubt; inactive = no such curve, though single readings can be large; an effect the other way counts as inactive or inconclusive.
Legend:
[1] = molecular target: Lysosomal acid glucosylceramidase (Homo sapiens) (UniProt P04062); assay: Glucocerebrosidase-p2 (AID 348; in the data active = potency below about 10 µM; also: potency is read from the fitted curve at half-maximal effect); settings: purified GBA, blue fluorogenic substrate, 40 min
In short: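 Compounds titrated from 0.6 nM upwards against 0.2 nM enzyme in pH 5.9 citric acid/KH2PO4, taurocholate, tween-20; blue fluorogenic substrate 80 uM, 40 min room temperature, stopped and read Ex 365/Em 440 for AC50.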

[2] = molecular target: Cytochrome P450 1A2 (Homo sapiens) (UniProt P05177); assay: p450-cyp1a2 (AID 410; calls by dose curve;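 also: -100% = full effect of reference inhibitor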); settings: recombinant CYP1A2, luciferin-ME demethylation, luminescence; series mostly up to 11.4 µM
In short: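 20nM CYP1A2 with 100uM Luciferin-ME (at Km) in 100mM KPO4; compound preincubated 10 min, NADPH regeneration added, 60 min at room temperature. Luciferin quantified by luminescence after detection reagent; normalized to 57 uM furafylline.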

[3] = Cell Viability - BJ (AID 421; calls by dose curve;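 also: potency is read from the fitted curve at half-maximal effect; cells exposed to compound for 40 hours at 37 °C before readout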); settings: BJ fibroblast viability, qHTS
In short: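 Cytotoxicity as drop in intracellular ATP (CellTiter-Glo, 20 min RT) after 40 hr compound exposure of BJ fibroblasts at 37 °C. Titrations scaled between DMSO and 100 uM tamoxifen, Hill-fitted for AC50.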

[4] = Cell Viability - Jurkat (AID 426;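 active = dose-dependent loss of cell ATP signal giving a full or clear fitted curve, ranked by lower potency value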; also: potency is read from the fitted curve at half-maximal effect); settings: qHTS
In short: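 Jurkat (Clone E6-1) cells, 5000/well in complete medium, exposed to compounds for 40 hr at 37C; intracellular ATP measured by CellTiter-Glo luminescence after 20 min at room temperature. AC50 from Hill fits.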

[5] = Cell Viability - Hek293 (AID 427;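 active = compounds whose dose-response curve shows a full or clear partial loss of cell viability, called from curve shape rather than a numeric limit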;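 also: potency is read from the fitted curve at half-maximal effect; cells exposed to compound for 40 hours at 37 °C before reading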); settings: qHTS
In short: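 Luminescent ATP content (CellTiter-Glo, 20 min at room temperature) was measured after a 40 hr, 37 °C compound exposure of HEK293 cells. AC50 values came from Hill-equation fits of qHTS concentration-response data normalized to DMSO and 100 uM tamoxifen.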

[6] = Cell Viability - HepG2 (AID 433; calls by dose curve;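 also: potency is read from the fitted curve at half-maximal effect; potency for ATP loss meaning cytotoxicity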); settings: qHTS
In short: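 Read-out is luciferase-based quantitation of cellular ATP as a measure of viable HepG2 cells after 40 h treatment at 37 °C. Signal decrease is scaled between DMSO-only and 100 uM tamoxifen controls, with AC50 fitted by the Hill equation.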

[7] = Cell Viability - MRC5 (AID 434; calls by dose curve;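 also: potency is read from the fitted curve at half-maximal effect; potency reflects cytotoxicity seen as loss of intracellular ATP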); settings: MRC5 lung fibroblast viability, qHTS
In short: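 MRC5 normal human lung fibroblasts, 1500 cells/well, exposed to compound for 40 hr at 37 C. Cellular ATP was read by CellTiter-Glo luminescence; data normalized to DMSO and 100 uM tamoxifen, with AC50 from Hill fits.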

[8] = Cell Viability - SK-N-SH (AID 435; calls by dose curve;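 also: potency is read from the fitted curve at half-maximal effect; compound exposure lasted 40 h at 37 °C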); settings: SK-N-SH neuroblastoma cell viability qHTS
In short: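 Luminescent ATP signal served as the viability read-out after 40 hours of compound treatment of human neuroblastoma SK-N-SH cells. Concentration-response data, scaled between DMSO and 100 uM tamoxifen, gave AC50 values by standard Hill modeling.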

[9] = NFAT Signaling Pathway (AID 444; active = well fitted curve in either direction with a large enough effect, not every such curve was filed as active;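 also: carbachol stimulus at about its EC50 of 1 µM final; % is scaled to controls: 0 for no effect and ±100 for the full control effect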); settings: Jurkat NFAT-bla M1, carbachol, beta-lactamase ratio, 5 h; at 7.69 µM (top of the series) unless noted
In short: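 Jurkat cells with NFAT-driven β-lactamase reporter and co-expressed M1 receptor, stimulated with carbachol (final 1 uM, ~EC50), compound titration, 5 h at 37 °C. CCF4 loaded 1 h at RT; 460/530 nm ratio gave %activity and AC50.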

[10] = Stat Signaling Pathway (AID 446; active = well fitted curve in either direction with a large enough effect, not every such curve was filed as active;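 also: ME-180 cervical cancer cells given 40 pM IL-6 alongside compound; SIE-controlled beta-lactamase reporter measured as 460/530 nm FRET emission ratio; % is scaled to controls: 0 for no effect and ±100 for the full control effect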); settings: ME-180 SIE beta-lactamase reporter, IL-6 stimulated, 5 h; at 7.69 µM (top of the series) unless noted
In short: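 Reporter line: ME-180 cervical carcinoma, SIE-beta-lactamase. Treatment: compound with 40 pM IL-6, 5 hrs, 37 C, in low-serum OPTI-MEM with 10 mM HEPES pH 7.3. Detection: 460/530 nm fluorescence.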

[11] = molecular target: Glucocorticoid receptor (Homo sapiens) (UniProt P04150); assay: GR-GFP Redistribution (AID 450;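 active = compounds whose dose series gives a full or clear partial fitted curve of increased nuclear translocation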; also: potency is read from the fitted curve at half-maximal effect); settings: U2OS GR-GFP nuclear translocation, laser cytometry, 2 h
[12] = molecular target: Glucocorticoid receptor (Homo sapiens) (UniProt P04150); assay: GR-EFC Redistribution (AID 451; calls by dose curve; also: potency is read from the fitted curve at half-maximal effect); settings: CHO-K1 GR-EFC translocation, beta-gal luminescence, 2 h
In short: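 CHO-K1 cells expressing nuclear EA and GR-ED fragments of b-gal; compounds titrated up to 46 uM final, 2 h at 37 C. GR nuclear translocation read as complemented b-gal luminescence after 1 h RT detection.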

[13] = molecular target: Mitogen-activated protein kinase 10 (Mus musculus) (UniProt Q61831); assay: JNK3 AlphaScreen Assay (AID 530; active = well fitted curve in either direction with a large enough effect, not every such curve was filed as active;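 also: kinase came from lysate of stimulated human HepG2 cells; signal reports phosphorylation of biotinylated GST-cJun 1-79 at Ser73 with 10 µM ATP; % is scaled to controls: 0 for no effect and ±100 for the full control effect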); settings: JNK3 lysate, c-Jun phosphorylation; series mostly up to 11.4 µM
In short: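 Pre-activated (IL-1β/TNFα) JNK3 in HepG2 lysates phosphorylates biotin-GST-cJun(1-79), 10 uM ATP; anti-phospho-cJun(Ser73) AlphaScreen read at room temperature, pH 7.6 Tris buffer. Compounds pre-incubated 15 min as titrations.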

[14] = Cell Viability - N2a (AID 540); settings: N2a mouse neuroblastoma cell viability; activity change, negative = cytotoxicity: at 92.2 µM (top of the series);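 also: plate controls were DMSO alone for no effect and tamoxifen control for full effect; nearly all actives have a fitted effect of over 45% in size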
In short: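 Mouse neuroblastoma N2a cells, 1500/well, exposed to compounds 40 h at 37 °C in complete medium. Viability measured as cellular ATP by CellTiter-Glo luminescence; AC50 from Hill fits of concentration-response.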

[15] = Cell Viability - NIH 3T3 (AID 541); settings: NIH 3T3 cell viability, qHTS; activity change, negative = cytotoxicity: at 92.2 µM (top of the series);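 also: plate controls were DMSO alone for no effect and tamoxifen positive control for full effect; nearly all actives have a fitted effect of over 25% in size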
In short: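 Mouse NIH 3T3 fibroblasts, 1000 cells/well, rested 5 hr at 37 °C, then exposed to compound for 40 hr at 37 °C in complete medium. Viability read as intracellular ATP by CellTiter-Glo luminescence; AC50 from Hill-equation fits of concentration-response data.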

[16] = Cell Viability - HUV-EC-C (AID 542); settings: HUV-EC-C endothelial cell viability, qHTS; series mostly up to 92.2 µM; also: % is scaled to controls: 0 for no effect and ±100 for the full control effect; nearly all actives have a fitted effect of over 35% in size
In short: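 HUV-EC-C human vascular endothelial cells, 1000/well, exposed to compound for 40 hr at 37 °C in complete medium. Intracellular ATP was read by CellTiter-Glo luminescence. AC50 came from Hill-equation fits of concentration-response data.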

[17] = Cell Viability - H-4-II-E (AID 543); settings: H-4-II-E rat hepatoma viability; series mostly up to 92.2 µM; also: % is scaled to controls: 0 for no effect and ±100 for the full control effect; nearly all actives have a fitted effect of over 35% in size
In short: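 Rat hepatoma H-4-II-E cells, 1500 per well, treated 40 h at 37 °C in complete medium. Cellular ATP read by CellTiter-Glo luminescence; AC50 from Hill fits of concentration-response.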

[18] = Cell Viability - SH-SY5Y (AID 544); settings: SH-SY5Y neuroblastoma cell viability; viability change, negative = cytotoxic: at 92.2 µM (top of the series); also: nearly all actives have a fitted effect of over 55% in size
In short: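 SH-SY5Y human neuroblastoma cells (1500/well) incubated 5 h, then compound-treated 40 h at 37 °C in complete medium. Viability read as intracellular ATP by CellTiter-Glo luminescence after 20 min; AC50 from Hill-equation fits of qHTS concentration-response.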

[19] = Cell Viability - Renal Proximal Tubule (AID 545); settings: renal proximal tubule cells viability, primary cells of rat origin; activity change, negative = cytotoxicity: at 91.7 µM (top of the series); also: nearly all actives have a fitted effect of over 40% in size
In short: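 Luminescent ATP signal (CellTiter-Glo) served as the viability read-out after 40 hr compound exposure of freshly isolated rat proximal tubule cells at 37 °C. Concentration-dependent ATP loss was fitted with the Hill equation to give AC50.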

[20] = Cell Viability - Mesenchymal (AID 546); settings: mesenchymal cells viability, qHTS; activity change, negative = cytotoxicity: at 91.7 µM (top of the series);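 also: cells exposed to compound for 40 hours before reading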
In short: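 Human kidney mesenchymal cells from normal renal glomeruli, 1000 cells/well, rested 5 hr at 37 °C, then treated 40 hr at 37 °C in complete medium. Cellular ATP read by CellTiter-Glo luminescence; AC50 from Hill-equation fits.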

[21] = molecular target: 3',5'-cyclic-AMP phosphodiesterase 4B (Homo sapiens) (UniProt Q07343); assay: qHTS Assay for Inhibitors of PDE-IV (AID 607; active = well fitted activation curve with a large enough effect in the main read-out, with a control signal flat, not every such curve was filed as active; also: % of control where 0% means no effect); settings: HEK293 ACTOne CNG channel cells, membrane potential fluorescence; series mostly up to 22.9 µM
In short: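 Cell-based read-out of cAMP via a modified cyclic nucleotide-gated channel and membrane potential dye (535/590 nm) in HEK293 cells expressing PDE4 endogenously. Compounds tested up to 22.9 uM final; 100 uM RO 20-1724 reference.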

[22] = Cellular Toxicity (caspase-3) Jurkat (AID 655); settings: Jurkat caspase-3 activation, luminescence; caspase-3 activation: at 92.2 µM (top of the series), DMSO = 0%, tamoxifen = 100%;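 also: cells exposed to compound for 16 h at 37 °C before reading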
In short: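 5000 Jurkat cells/well; compound 16 hr, 37 °C; Caspase-Glo 3/7 added, 20 min RT; luminescence read. Norm: DMSO = 0%, tamoxifen 100 uM = 100%. AC50, Hill model.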

[23] = Cellular Toxicity (caspase-3) HUV-EC-C (AID 656); settings: HUV-EC-C cells, caspase-3 activation (apoptosis); series mostly up to 92.2 µM
In short: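 qHTS; HUV-EC-C, 1000 cells/well; 5 hr settle, 16 hr cmpd, 37°C; Caspase-Glo 3/7, 20 min RT; luminescence. Norm: DMSO = 0%, tamoxifen 100 uM = 100%. Hill-fit AC50.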

[24] = Cellular Toxicity (caspase-3) SHSY5Y (AID 657); settings: SH-SY5Y caspase-3 activation; series mostly up to 91.7 µM;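 also: cells exposed to compound for 16 hours at 37 °C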
In short: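 qHTS, SH-SY5Y, 1500 cells/well, 5 h pre-incubation 37 °C; compound 16 h 37 °C; Caspase-Glo 3/7 1 h RT; luminescence. Norm.: DMSO = 0, 10 uM staurosporine = 100%. Hill fit → AC50.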

Sequence of Glucocorticoid receptor (Homo sapiens) (P04150 whole entry, looked up, the tested form may be a part): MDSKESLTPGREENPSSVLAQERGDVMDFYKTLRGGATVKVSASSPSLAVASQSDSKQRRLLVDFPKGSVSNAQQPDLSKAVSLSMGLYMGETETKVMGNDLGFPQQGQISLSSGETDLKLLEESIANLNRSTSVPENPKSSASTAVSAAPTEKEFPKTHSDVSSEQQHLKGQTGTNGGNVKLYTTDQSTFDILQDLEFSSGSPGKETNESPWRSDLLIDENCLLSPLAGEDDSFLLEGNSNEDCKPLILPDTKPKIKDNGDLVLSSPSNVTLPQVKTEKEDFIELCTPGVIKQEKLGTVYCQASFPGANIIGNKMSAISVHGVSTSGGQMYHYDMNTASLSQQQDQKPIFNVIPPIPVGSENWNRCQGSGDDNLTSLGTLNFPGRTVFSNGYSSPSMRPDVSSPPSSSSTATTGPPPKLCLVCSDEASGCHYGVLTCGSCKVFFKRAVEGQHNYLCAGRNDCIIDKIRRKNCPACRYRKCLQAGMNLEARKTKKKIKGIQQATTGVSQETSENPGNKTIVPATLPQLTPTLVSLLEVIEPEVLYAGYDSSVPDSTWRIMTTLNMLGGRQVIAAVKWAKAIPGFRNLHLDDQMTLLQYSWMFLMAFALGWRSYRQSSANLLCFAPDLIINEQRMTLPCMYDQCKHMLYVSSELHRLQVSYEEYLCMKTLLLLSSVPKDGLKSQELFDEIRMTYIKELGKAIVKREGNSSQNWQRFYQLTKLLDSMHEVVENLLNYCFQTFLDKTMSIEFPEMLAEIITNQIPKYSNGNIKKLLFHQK
Sequence of Lysosomal acid glucosylceramidase (Homo sapiens) (P04062 whole entry, looked up): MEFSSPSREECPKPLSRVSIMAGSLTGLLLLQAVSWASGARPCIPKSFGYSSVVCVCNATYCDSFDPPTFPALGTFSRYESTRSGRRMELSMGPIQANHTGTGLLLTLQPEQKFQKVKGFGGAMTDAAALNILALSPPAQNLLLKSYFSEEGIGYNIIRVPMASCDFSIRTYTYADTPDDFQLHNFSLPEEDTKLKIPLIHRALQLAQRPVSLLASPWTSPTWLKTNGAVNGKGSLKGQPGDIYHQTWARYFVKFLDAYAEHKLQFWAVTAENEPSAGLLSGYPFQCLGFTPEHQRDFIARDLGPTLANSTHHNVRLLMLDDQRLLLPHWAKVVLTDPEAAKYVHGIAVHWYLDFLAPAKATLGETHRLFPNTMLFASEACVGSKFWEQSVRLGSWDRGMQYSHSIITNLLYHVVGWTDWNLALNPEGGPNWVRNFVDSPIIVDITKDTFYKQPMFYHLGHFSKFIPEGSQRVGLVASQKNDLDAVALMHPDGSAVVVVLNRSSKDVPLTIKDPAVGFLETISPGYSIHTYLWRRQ
Sequence of 3',5'-cyclic-AMP phosphodiesterase 4B (Homo sapiens) (Q07343 whole entry, looked up): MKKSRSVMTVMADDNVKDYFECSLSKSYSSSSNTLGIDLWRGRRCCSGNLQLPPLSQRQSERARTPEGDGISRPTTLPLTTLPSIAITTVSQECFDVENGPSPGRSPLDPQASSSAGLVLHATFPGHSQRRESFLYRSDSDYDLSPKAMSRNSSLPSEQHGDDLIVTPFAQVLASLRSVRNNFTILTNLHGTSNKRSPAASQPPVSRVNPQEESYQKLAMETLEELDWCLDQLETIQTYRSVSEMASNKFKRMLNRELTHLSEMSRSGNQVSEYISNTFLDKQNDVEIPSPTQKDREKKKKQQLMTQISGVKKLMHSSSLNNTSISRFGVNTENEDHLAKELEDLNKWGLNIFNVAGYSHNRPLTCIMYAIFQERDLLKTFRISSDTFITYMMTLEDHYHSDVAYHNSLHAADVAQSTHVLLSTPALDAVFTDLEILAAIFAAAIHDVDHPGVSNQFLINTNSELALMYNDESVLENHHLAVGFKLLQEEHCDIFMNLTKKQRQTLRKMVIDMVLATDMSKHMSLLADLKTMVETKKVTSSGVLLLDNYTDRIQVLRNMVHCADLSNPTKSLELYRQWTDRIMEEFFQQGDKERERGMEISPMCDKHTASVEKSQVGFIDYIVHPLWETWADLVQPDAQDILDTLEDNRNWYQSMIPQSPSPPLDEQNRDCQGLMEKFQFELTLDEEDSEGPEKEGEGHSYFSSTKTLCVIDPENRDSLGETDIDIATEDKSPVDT
Sequence of Cytochrome P450 1A2 (Homo sapiens) (P05177 whole entry, looked up): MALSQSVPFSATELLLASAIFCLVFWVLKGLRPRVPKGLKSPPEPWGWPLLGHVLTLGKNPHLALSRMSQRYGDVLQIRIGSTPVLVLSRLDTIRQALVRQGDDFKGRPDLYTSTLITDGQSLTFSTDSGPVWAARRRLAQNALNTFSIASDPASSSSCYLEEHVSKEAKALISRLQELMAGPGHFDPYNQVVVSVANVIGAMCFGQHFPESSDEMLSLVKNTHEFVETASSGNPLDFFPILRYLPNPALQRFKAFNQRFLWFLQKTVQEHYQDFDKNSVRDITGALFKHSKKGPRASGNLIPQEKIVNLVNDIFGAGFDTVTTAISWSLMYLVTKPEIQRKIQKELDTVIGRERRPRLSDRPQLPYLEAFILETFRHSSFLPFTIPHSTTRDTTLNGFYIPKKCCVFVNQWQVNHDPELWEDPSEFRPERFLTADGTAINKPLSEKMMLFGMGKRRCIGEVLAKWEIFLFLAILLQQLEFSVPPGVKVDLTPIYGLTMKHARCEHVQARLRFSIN

CC(CCC(=O)O)(c1ccc(O)cc1)c1ccc(O)cc1
inactive: Potency [1] > 11.4 µM | Potency [2] | Potency [3] > 92 µM | Potency [4] > 92 µM | Potency [5] > 92 µM | Potency [6] > 92 µM | Potency [7] > 92 µM | Potency [8] > 92 µM | activity change, negative = inhibition [9] 6.62% | activity, negative = inhibition [10] -4.62% | Potency [11] > 46 µM | Potency [12] > 9.22 µM | Potency [13] | activity change, negative = cytotoxicity [14] 8.91% | activity change, negative = cytotoxicity [15] -7.14% | Potency [16] | Potency [17] | Potency [18] | Potency [19] | Potency [20] | Potency [21] | Potency [22] | Potency [23] | Potency [24]

Source: PubChem BioAssay (NCATS)
